Measurements taken from PubChem BioAssay (Tox21).
Several values for one entry are separate records, joined by “and”; a condition that tells them apart may be missing. Identical values can stand only once. Records with an inconclusive call do not appear. The source holds several records for some structures; these can differ, active in one and inactive in another. Activity calls are given as the source filed them. Unless noted, calls come from the whole dose curve; as a rule, active = well fitted curve in the direction sought with a large enough effect in the repeat runs; inconclusive = weak or mixed curves; inactive = no such curve, though single readings can be large; an effect the other way counts as inactive or inconclusive.

Key:
[1] = qHTS assay to identify small molecule agonists of the RXR signaling pathway - cell viability counter screen (AID 1159529); note: nearly all actives have a fitted effect of over 50% in size; note: potency is the fitted concentration of half-maximal effect
Summary of the method: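 In this parallel viability measure, GeneBLAzer RXR-alpha HEK 293T cells (2% charcoal-stripped FBS) were given a 5 hr preincubation, treated with compounds 16 hr at 37 C, and read by CellTiter-Glo luminescence.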

[2] = qHTS assay to identify small molecule antagonists of the retinoid acid receptor (RAR) signaling pathway - cell viability counter screen (AID 1159551); note: nearly all actives have a fitted effect of over 35% in size
Summary of the method: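 ATP-based viability, C3RL4 cells, 6 h at 37 C with 1 uM final retinol co-added after compound; luminescence read 30 min post CellTiter-Glo, RT.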

[3] = qHTS assay to identify small molecule antagonists of the retinoic acid receptor (RAR) signaling pathway (AID 1159552; note: nearly all actives have a fitted effect of over 50% in size)
Summary of the method: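 C3RL4 RARE-luc cells, overnight plating; retinol 1 uM final added right after compound; 6 hr 37 C; luciferase read at 30 min RT.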

[4] = qHTS assay to identify small molecule agonists of the retinoic acid receptor (RAR) signaling pathway (AID 1159553); note: potency is the fitted concentration of half-maximal effect
Summary of the method: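 Quantitative high-throughput format: the Tox21 10K library was tested on C3RL4 RARE-luciferase cells for 6 hr at 37 C and 5% CO2, with luminescence measured after a 30 min room-temperature reagent step.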

[5] = qHTS assay to identify small molecule antagonists of the estrogen related receptor (ERR) signaling pathway from Tox21 library - cell viability counter screen (AID 1224834); note: nearly all actives have a fitted effect of over 30% in size; note: potency is the fitted concentration of half-maximal effect
Summary of the method: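 Compounds in DMSO were pinned onto ERR cells that had been incubated for 6 h, and the plates were held at 37 C for 17.5 h. CellTiter-Fluor reagent was then added and fluorescence was measured after 30 min.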

[6] = biological target: Luciferin 4-monooxygenase (Photinus pyralis) (UniProt P08659); assay: qHTS assay to identify small molecule inhibitors of firefly luciferase (AID 1224835); note: nearly all actives have a fitted effect of over 25% in size; note: potency is the fitted concentration of half-maximal effect
Sequence of Luciferin 4-monooxygenase (Photinus pyralis) (P08659 whole entry, looked up): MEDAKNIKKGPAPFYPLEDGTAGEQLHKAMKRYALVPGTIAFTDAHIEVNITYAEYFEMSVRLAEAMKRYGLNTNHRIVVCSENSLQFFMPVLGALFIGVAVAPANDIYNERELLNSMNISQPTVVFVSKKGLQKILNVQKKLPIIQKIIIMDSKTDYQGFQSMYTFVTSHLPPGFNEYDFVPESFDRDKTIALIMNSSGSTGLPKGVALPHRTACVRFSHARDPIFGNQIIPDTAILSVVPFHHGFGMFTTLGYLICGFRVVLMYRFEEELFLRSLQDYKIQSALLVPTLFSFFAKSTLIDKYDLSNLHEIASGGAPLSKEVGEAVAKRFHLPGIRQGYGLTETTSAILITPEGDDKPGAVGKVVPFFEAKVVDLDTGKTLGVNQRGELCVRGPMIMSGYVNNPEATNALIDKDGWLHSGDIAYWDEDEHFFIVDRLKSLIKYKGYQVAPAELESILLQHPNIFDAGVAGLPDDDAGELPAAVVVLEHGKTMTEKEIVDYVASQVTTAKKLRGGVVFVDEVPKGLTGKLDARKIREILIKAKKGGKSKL
Summary of the method: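 Inhibition of purified Photinus luciferase is measured by luminescence. Substrate levels (D-luciferin, ATP) sit at their KM values. Each compound is tested in a concentration series.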

[7] = qHTS assay to identify small molecule agonists of the constitutive androstane receptor (CAR) signaling pathway - cell viability counter screen (AID 1224836); note: series mostly up to about 92 µM; nearly all actives have a fitted effect of over 45% in size
Summary of the method: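 Using CellTiter-Fluor, viability of HepG2 cells harbouring hCAR and CYP2B6-2.2kb was measured following 23 h incubation with a 15-concentration compound series plus PK11195 (0.75 uM final).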

[8] = qHTS assay to identify small molecule antagonists of the constitutive androstane receptor (CAR) signaling pathway - cell viability counter screen (AID 1224837); note: series mostly up to about 92 µM; nearly all actives have a fitted effect of over 45% in size
Summary of the method: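 Cells are seeded, rested 4 hr at 37 C/5% CO2, dosed with compound (15-point series) and 50 nM CITCO, incubated a further 23 hr, and then CellTiter-Fluor reagent is added before fluorescence is read. The line is HepG2 with stable hCAR and CYP2B6-2.2kb.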

[9] = qHTS assay to identify small molecule antagonists of the estrogen related receptor signaling pathway with the pleiotropic PPARgamma coactivator (PGC) from Tox21 10K library - cell viability counter screen (AID 1224840; active = well fitted cell-killing curve with a large enough effect in the repeat runs, not every such curve was filed as active; note: nearly all actives have a fitted effect of over 40% in size)
Summary of the method: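 Cell viability is measured by CellTiter-Fluor fluorescence in PGC/ERR cells that receive compounds after a 6-hour attachment period and are then incubated 17.5 hours at 37 C.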

[10] = biological target: Thyrotropin receptor (Homo sapiens) (UniProt P16473); assay: qHTS assay to identify small molecule agonists of the thyroid stimulating hormone receptor (TSHR) signaling pathway (AID 1224843; calls by dose curve; note: nearly all actives have a fitted effect of over 45% in size)
Sequence of Thyrotropin receptor (Homo sapiens) (P16473 whole entry, looked up): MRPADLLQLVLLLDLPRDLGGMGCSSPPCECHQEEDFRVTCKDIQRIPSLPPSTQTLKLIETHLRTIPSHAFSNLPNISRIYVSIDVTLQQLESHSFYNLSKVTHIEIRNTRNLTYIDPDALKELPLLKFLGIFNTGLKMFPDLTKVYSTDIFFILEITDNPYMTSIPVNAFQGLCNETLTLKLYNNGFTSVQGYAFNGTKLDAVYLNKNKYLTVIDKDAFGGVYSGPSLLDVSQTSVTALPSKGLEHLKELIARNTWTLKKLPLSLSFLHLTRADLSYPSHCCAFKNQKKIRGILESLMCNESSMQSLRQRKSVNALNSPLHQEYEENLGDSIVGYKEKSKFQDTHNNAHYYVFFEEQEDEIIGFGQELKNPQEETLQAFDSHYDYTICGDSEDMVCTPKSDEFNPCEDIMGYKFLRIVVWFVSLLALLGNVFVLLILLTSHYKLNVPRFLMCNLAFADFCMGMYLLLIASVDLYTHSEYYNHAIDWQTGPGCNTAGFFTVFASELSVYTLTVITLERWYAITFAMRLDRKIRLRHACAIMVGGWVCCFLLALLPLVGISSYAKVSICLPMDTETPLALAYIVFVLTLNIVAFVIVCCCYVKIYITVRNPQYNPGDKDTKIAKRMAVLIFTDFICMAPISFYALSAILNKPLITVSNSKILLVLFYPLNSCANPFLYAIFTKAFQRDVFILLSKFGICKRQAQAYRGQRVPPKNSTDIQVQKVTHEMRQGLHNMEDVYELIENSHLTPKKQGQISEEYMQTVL
Summary of the method: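 A cell-based cAMP HTRF format was run in TSHR-transfected HEK293 cells, 800 per well. Treatment: 30 min, room temperature. Detection: 1 h with labelled cAMP and anti-cAMP cryptate. Concentration-response over 15 points, three replicates.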

[11] = qHTS assay to identify small molecule antagonists of the estrogen related receptor (ERR) signaling pathway - cell viability counter screen (AID 1224818);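 note: series mostly up to about 46 µM; viability measured after 17.5 h of compound exposure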
Summary of the method: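 Quantitative high-throughput viability counter screen in ERR cells. Compounds (DMSO) incubated 17.5 h at 37 C; read-out was CellTiter-Fluor fluorescence.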

[12] = qHTS assay to identify small molecule antagonists of the estrogen related receptor signaling pathway with the pleiotropic PPARgamma coactivator (PGC) cell viability counter screen (AID 1224822; note: series mostly up to about 46 µM)
Summary of the method: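 Cytotoxicity in the PGC/ERR cell line is assessed with CellTiter-Fluor, read as fluorescence intensity 30 min after reagent addition, following 17.5 h compound treatment at 37 C.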

[13] = biological target: Nuclear receptor subfamily 1 group I member 3 (Homo sapiens) (UniProt Q14994); assay: qHTS assay to identify small molecule antagonists of the constitutive androstane receptor (CAR) signaling pathway (AID 1224838);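 note: HepG2 cells stably expressing hCAR with CYP2B6 luciferase reporter stimulated by CITCO; nearly all actives have a fitted effect of over 40% in size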
Sequence of Nuclear receptor subfamily 1 group I member 3 (Homo sapiens) (Q14994 whole entry, looked up): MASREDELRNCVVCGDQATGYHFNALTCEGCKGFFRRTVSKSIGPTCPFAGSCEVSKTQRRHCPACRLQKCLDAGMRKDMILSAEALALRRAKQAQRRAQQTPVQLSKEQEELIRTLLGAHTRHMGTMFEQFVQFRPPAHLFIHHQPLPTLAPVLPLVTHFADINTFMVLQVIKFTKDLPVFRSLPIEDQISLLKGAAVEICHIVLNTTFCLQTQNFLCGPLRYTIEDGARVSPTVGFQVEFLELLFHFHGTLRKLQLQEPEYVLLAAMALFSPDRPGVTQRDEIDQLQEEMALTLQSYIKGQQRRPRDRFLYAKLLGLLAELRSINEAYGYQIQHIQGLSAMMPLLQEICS
Summary of the method: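 Luminescence from a CYP2B6-2.2kb promoter reporter in hCAR-expressing HepG2 cells reflects CAR signaling. Cells received compounds at 15 concentrations and 50 nM CITCO (final), then incubated 24 h at 37 C/5% CO2.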

[14] = biological target: Nuclear receptor subfamily 1 group I member 3 (Homo sapiens) (UniProt Q14994); assay: qHTS assay to identify small molecule agonists of the constitutive androstane receptor (CAR) signaling pathway (AID 1224839);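 note: HepG2 cells stably carrying human CAR and a CYP2B6 luciferase reporter; series mostly up to about 92 µM; nearly all actives have a fitted effect of over 15% in size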
Summary of the method: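 Double-stable HepG2 cells (hCAR, CYP2B6-2.2kb) seeded 4 h before compound addition. Exposure 24 h with 0.75 uM PK11195 final. Luciferase detected by ONE-Glo.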

[15] = qHTS assay to identify small molecule antagonists of the estrogen related receptor signaling pathway with the pleiotropic PPARgamma coactivator (PGC) from Tox21 10K library (AID 1224841; call rule not given here; note: series mostly up to about 92 µM; actives are mostly falling curves and most rising ones were filed inactive; nearly all actives have a fitted effect of over 50% in size)
Summary of the method: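 Cells stably carrying the PGC/ERR reporter, seeded at 2,000 per well, received pin-transferred compounds 6 h post-plating. Exposure lasted 18 h at 37 C. Signal: One-Glo luminescence.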

[16] = qHTS assay to identify small molecule agonists of the estrogen related receptor signaling pathway with the pleiotropic PPARgamma coactivator (PGC) from Tox21 10K library (AID 1224842); note: nearly all actives have a fitted effect of over 15% in size
Summary of the method: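 Luminescence from One-Glo (30 min, room temperature) measured after PGC/ERR cells had 18 h at 37 C with pinned compound (23 nL in DMSO). Cells had been seeded at 2,000 per well and pre-incubated 6 h.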

[17] = qHTS assay to identify small molecule antagonists of the estrogen related receptor (ERR) signaling pathway (AID 1224819;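 note: luminescence from an ERR-driven luciferase reporter measured with One-Glo reagent; series mostly up to about 46 µM; nearly all actives have a fitted effect of over 50% in size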)
Summary of the method: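 ERR reporter cell line (NTP) plated at 2,000 cells/well, settled 6 h at 37C/5% CO2, then exposed to LOPAC compounds for 18 h at 37C. One-Glo luciferase luminescence read after 30 min at room temperature.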

[18] = qHTS assay to identify small molecule agonists of the estrogen related receptor (ERR) signaling pathway (AID 1224820)
Summary of the method: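 Luminescence readout (One-Glo, 30 min RT) from NTP-supplied ERR cell line exposed to compounds for 18 h at 37 C. Cells seeded 2,000 per well and pre-incubated 6 h before pin-tool compound transfer.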

[19] = tested on: estrogen-related receptor alpha (ERRalpha) with PGC-1alpha coactivator, human; assay: qHTS assay to identify small molecule antagonists of the estrogen related receptor signaling pathway with the pleiotropic PPARgamma coactivator (PGC) (AID 1224821; calls by dose curve)
Summary of the method: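 PGC/ERR reporter cells; 6 h pre-incubation 37 C/5% CO2; pin-tool compound in DMSO, 18 h 37 C; One-Glo added, 30 min RT; luminescence read. qHTS antagonist mode.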

[20] = qHTS assay to identify small molecule agonists of the estrogen related receptor signaling pathway with the pleiotropic PPARgamma coactivator (PGC) (AID 1224823)
Summary of the method: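 Luminescence readout (One-Glo, 30 min RT) from PGC/ERR cell line treated 18 h at 37 C with pin-tool-delivered DMSO compound solutions; cells plated 6 h before dosing. Quantitative HTS format.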

Measured: Potency

Cc1ncc[nH]1
inactive: [1] | [2] | [3] | [4] | [5] | [6] | [7] | [8] | [9] | [10]

CCCCNS(=O)(=O)c1ccccc1
inactive: [1] | [2] | [3] | [4] | [5] | [6] | [7] | [8] | [10]

CN1C(C(=O)Nc2ccccn2)=C(O)c2ccccc2S1(=O)=O
inactive: [1] | [2] | [3] | [4] | [11] | [12] | [5] | [8] | [13] | [9] | [10]

Cc1cccc(C(=O)O)c1
not listed: [7] | [11] | [12] | [17] | [18] | [19] | [20]
inactive: all other assays above

CC(=O)C1(C)CC2=C(CCCC2(C)C)CC1C (stereo not drawn)
not listed: [11] | [12] | [14] | [17] | [18] | [19] | [20]
inactive: all other assays above

O=C(O)c1ccccc1Nc1cccc(C(F)(F)F)c1
inactive: [1] | [2] | [3] | [4] | [5] | [6] | [8] | [13] | [14] | [9] | [10]

Nc1ccc(Nc2ccccc2)cc1
active: [5] 54.5 µM and 27.3 µM | [6] 79.7 µM
inactive: [1] | [2] | [3] | [4] | [7] | [8] | [13]

C[C@]12CCC(=O)C=C1CC[C@@H]1[C@@H]2C(=O)C[C@@]2(C)[C@H]1CC[C@]2(O)C(=O)CO
inactive: [1] | [2] | [3] | [4] | [11] | [12] | [5] | [6] | [7] | [8] | [13]

O=c1oc(=O)c2cc3c(=O)oc(=O)c3cc12
not listed: [7] | [10] | [11] | [12] | [17] | [18] | [19] | [20]
inactive: all other assays above

O=S(=O)(O)c1ccc(O)cc1
inactive: [1] | [2] | [3] | [4] | [5] | [6] | [7] | [8] | [9] | [10]

CCCCCCCCCC(=O)OC
inactive: [1] | [2] | [3] | [4] | [5] | [6] | [7] | [8] | [13] | [14] | [10]

CC(C)=CCCC(C)CCO (stereo not drawn)
inactive: [1] | [2] | [3] | [4] | [5] | [6] | [7] | [8] | [10]

Nc1ccccc1N
inactive: [1] | [2] | [3] | [11] | [13] | [9]
active: [4] 1.25 µM and 1.72 µM

OC[C@H]1O[C@@H]2O[C@H]3[C@H](O)[C@@H](O)[C@@H](O[C@H]4[C@H](O)[C@@H](O)[C@@H](O[C@H]5[C@H](O)[C@@H](O)[C@@H](O[C@H]6[C@H](O)[C@@H](O)[C@@H](O[C@H]7[C@H](O)[C@@H](O)[C@@H](O[C@H]8[C@H](O)[C@@H](O)[C@@H](O[C@H]1[C@H](O)[C@H]2O)O[C@@H]8CO)O[C@@H]7CO)O[C@@H]6CO)O[C@@H]5CO)O[C@@H]4CO)O[C@@H]3CO
21.9 µM (active) and inactive: [1]
not listed: [11] | [12] | [15] | [16] | [17] | [18] | [19] | [20]
inactive: all other assays above

CC(C(=O)O)c1cccc(C(=O)c2ccccc2)c1 (stereo not drawn)
not listed: [6] | [9] | [13] | [14]
inactive: all other assays above

OC1CCCCCCCCCCC1
inactive: [1] | [2] | [3] | [4] | [5] | [6] | [7] | [8] | [13] | [10]

Cc1c(OCC(F)(F)F)ccnc1CS(=O)c1nc2ccccc2[nH]1 (stereo not drawn)
active: [4] 34.4 µM and 26.6 µM
not listed: [6] | [7] | [9] | [14] | [16]
inactive: all other assays above

O=C(OCc1ccccc1)c1ccccc1O
active: [4] 9.62 µM | [6] 17.7 µM and 12.6 µM
inactive: [1] | [2] | [3] | [5] | [7] | [8] | [9] | [10]

OCCO
not listed: [11] | [12] | [15] | [16] | [17] | [18] | [19] | [20]
inactive: all other assays above

Cc1ccc(C)c(O)c1C
not listed: [11] | [12] | [15] | [16] | [17] | [18] | [19] | [20]
inactive: all other assays above
